Most compounds without a hit are left out; they make up all but 4.9% or so of the library.
Calb FLC: affects C. albicans growth with fluconazole | C. albicans CaCi-2 (fluconazole-resistant clinical isolate) + fluconazole, Alamar Blue growth, 48 h | growth inhibition, % (no concentration beside the values) | 300,000 tested, 0.57% active | AID 1979;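 active means growth inhibition above about 58% in most replicates, limit read from the data, passing the limit was not always enough; inconclusive means exactly half the replicates above a set limit; inactive means most replicates below a set limit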;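 further: all wells also contain fluconazole at 8 µg/ml as a sub-toxic cotreatment; 0% = median of DMSO wells and 100% = median of geldanamycin control wells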
CSC inhib: blocks cancer stem cells | inhibition, % at 7.5 µM | cancer stem cell-like cells viability, luminescence | 300,000 tested, 1.1% active; in the data active means inhibition above about 75%; inconclusive means no clear call, values can overlap the other calls; tested in HMLE shEcad cells
PP1 inh: blocks human PP1-alpha phosphatase, a PP5 counter-screen; 320,000 tested, 0.9% active; inhibition, % at 6.7 µM; AID 2235; purified PP1alpha, OMFP fluorescence; P62136;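 active means inhibition above the mean inhibition of all tested compounds plus 3 SD, computed separately for each screening campaign, cut at about 15% in these data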
Target sequence (P62136 whole entry, looked up): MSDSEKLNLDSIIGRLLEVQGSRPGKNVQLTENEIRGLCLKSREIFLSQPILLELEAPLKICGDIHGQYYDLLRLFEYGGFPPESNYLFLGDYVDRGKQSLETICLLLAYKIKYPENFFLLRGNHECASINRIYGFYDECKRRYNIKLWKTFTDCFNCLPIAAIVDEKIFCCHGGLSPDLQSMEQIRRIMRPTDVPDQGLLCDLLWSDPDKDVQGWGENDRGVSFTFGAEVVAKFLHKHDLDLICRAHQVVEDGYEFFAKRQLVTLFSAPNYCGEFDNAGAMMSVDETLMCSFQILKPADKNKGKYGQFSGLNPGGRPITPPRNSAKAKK
PP5 primary: blocks human protein phosphatase 5 activity; P53041; purified PP5c, OMFP substrate fluorescence; inhibition, % at 6.7 µM; 320,000 tested, 0.18% active;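 active means inhibition above the campaign's mean inhibition across all tested compounds plus 3 SD, cut at about 9.5% in these data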;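 further: 0% = DMSO only and 100% = 100 µM cantharidin control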
Mdm2 MdmX PPI: inhibitors of human Mdm2/MdmX interaction | O15151+Q00987 | SaOS-2 split-luciferase Mdm2/MdmX complementation, luminescence | inhibition, % at 8 µM | 330,000 tested, 3% active | AID 485346;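 active means inhibition of at least 50% at 8 µM in the primary screen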
Beta apoptosis: beta cell apoptosis inhibition; INS-1E cytokine-induced death, ATP luminescence, 48 h; percent of positive-control rescue, neutral wells zero; protection from apoptosis, % (concentration not given with the values); 300,000 tested, 0.8% active; AID 435005;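 active means Every replicate reaches about 75%, or at least half do and their mean reaches it too, limit read from the data; inconclusive means At least half of replicates reach the limit but their mean does not; inactive means Under half of replicates reach the limit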;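 further: 0% = cytokine-treated negative control wells and 100% = positive control rescue; higher means more ATP so stronger rescue from cytokine killing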
PP1 inh confirm: human PP1 phosphatase inhibition, confirmation; shares compounds with PP1 inh; 1,900 tested, 52% active; purified PP1alpha, OMFP substrate fluorescence; inhibition, % at 6.7 µM;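 active means mean PP1 inhibition above a set limit taken from the earlier primary screen, cut at about 15% in these data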
PP5 inh counter: counter-screen for PP1 inhibitors: human PP5 phosphatase inhibition. shares compounds with PP1 inh. purified PP5c, OMFP fluorescence. inhibition, % at 6.7 µM. 1,900 tested, 4% active. AID 2360;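 active means mean PP5 inhibition over triplicate wells above about 9.5% taken from the earlier PP1 screen, limit read from the data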
* = called active by the depositor; ? = inconclusive; . = not tested or not shown.

SMILES	Calb FLC	CSC inhib	PP1 inh	PP5 primary	Mdm2 MdmX PPI	Beta apoptosis	PP1 inh confirm	PP5 inh counter
CCOC(=O)C1=C(O)C(=O)N(c2ccc(S(N)(=O)=O)cc2)C1c1ccc(Br)cc1 (stereo not drawn)	34	-12	21*	2	42	1	7	-7
CCOC(=O)[C@H]1[C@H]2COc3ccc(C)cc3[C@@H]2N2C(=O)c3cc(F)c(F)cc3NC(=O)[C@@]12C	.	-16	1	4	9	3	.	.
COc1cc([N+](=O)[O-])cc(/C=N/NC(=O)C(C)Nc2cccc3ccccc23)c1O (stereo not drawn)	-3	23	23*	2	34	23	33*	-2
COc1ccc(NC(=O)CN(C)C(=O)c2c(C)nn(-c3ccccc3)c2Cl)cc1	3	-9	20*	-2	25	2	-3	0
CCOc1ccc(OCCC(=O)NNC(=O)c2ccncc2)cc1	.	-19	0	3	22	-3	.	.
C=CCN1C(=O)N(CC=C)c2cccc3cccc1c23	7	-17	1	-1	6	-2	.	.
COc1ccccc1NC(=O)c1sc2ncn(Cc3cccc(C)c3)c(=O)c2c1C	1	9	0	4	31	9	.	.
COCc1nnc(NC(=O)c2ccc(S(=O)(=O)N(C)c3ccccc3)cc2)o1	15	31	22*	3	40	.	6	-3
C#CCOCCOCCOCCNc1nc(N2CCN(C(=O)CCCCCCCCCCNC(=O)[C@H]([C@@H](C)CC)n3cc(CCCCN=C(N)N)nn3)CC2)nc(N2CCN(C(=O)CCCCCCCCCCNC(=O)[C@H](CCCCN)n3cc(C)nn3)CC2)n1	.	22	70*	6	18	98*	57*	2
Cc1ccc(-n2c(C)cc(C(=O)COC(=O)c3ccc[nH]c3=O)c2C)cc1C	10	-4	21*	0	-10	.	16*	-5
COc1cc(N/N=C/c2ccc(N(C)C)cc2)ncn1	19	4	3	-1	-133	3	.	.
Cc1ccc2c(c1)N(C(=O)CCC(=O)NCCCN1CCN(C)CC1)CCO2	-29	.	2	5	13	-6	.	.
Cc1cc(C(=O)COC(=O)CC2Sc3ccccc3NC2=O)c(C)n1-c1ccccc1 (stereo not drawn)	33	-3	23*	3	4	7	9	-2
O=C(Nc1nnc(-c2ccc(Cl)cc2)o1)c1nc2ccccc2s1	4	99*	22*	1	26	2	26*	-4
CCCCCCN1C(=O)C(O)=C(C(C)=O)C1c1ccc(Cl)cc1 (stereo not drawn)	21	-22	23*	3	10	2	18*	2
O=C(CSc1n[nH]c(=O)[nH]c1=O)Nc1ccc2c(c1)C(=O)c1ccccc1C2=O	1	-4	21*	0	-14	0	31*	-1
O=C(COc1ccc(-c2ccccc2)cc1)N/N=C/c1ccccc1Br	-7	31	18*	6	-5	-7	3	-1
CCOC(=O)c1c(N2C(=O)Nc3cc(Cl)c(Cl)cc3N2O)sc2c1CCCCC2	.	-6	19*	3	23	-1	17*	0
COc1ccc(CCC(=O)NCCS(=O)(=O)N2CCN(c3ccccc3OC)CC2)cc1	-7	5	-2	2	24	0	.	.
O=C1c2cccc3cccc(c23)C(=O)N1c1ccc2ncccc2c1	.	-12	23*	-3	-6	-9	6	-2
COCc1cc(C)nc(SCC(=O)Nc2ccc3c(c2)n(C)c(=O)n3C)c1C#N	-4	-4	-1	5	34	.	.	.
C=CCOc1ccccc1CNc1cccc(F)c1	-1	3	0	1	1	-2	.	.
CSCCC(NC(=O)c1ccc([N+](=O)[O-])cc1Cl)C(=O)OCC(=O)NC(=O)CN1CCCC1=O (stereo not drawn)	-2	-9	39*	-1	-6	-1	-1	-3
Cn1c(C(=O)OCC(=O)NCc2ccco2)cc2sccc21	-5	11	-2	-1	-8	-1	.	.
